Compounds without any hit were thinned out: in the full panel of roughly 83,000, 20% have a hit.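 Testing used 96-well plates and a 48-hour single-concentration exposure. Example: -40 means 40% of the starting cells died.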 Unmarked numbers belong to inactive results. Active and inactive are the calls of the source. Rule for the calls: active = growth percent below 10; inactive = the rest.
Legend:
Assay in all cases: NCI-60 one-dose screen, 48 h (100 = growth as untreated, 0 = no growth, -100 = all killed)
Details in all cases: 10 µM unless noted
SK-MEL-2 melanoma = test system: SK-MEL-2 melanoma
EKVX NSCLC = test system: EKVX NSCLC
SN12C renal = test system: SN12C renal
UO-31 renal = test system: UO-31 renal
TK-10 renal = test system: TK-10 renal
ACHN renal = test system: ACHN renal
A498 renal = test system: A498 renal
CCRF-CEM leukemia = test system: CCRF-CEM leukemia
MOLT-4 leukemia = test system: MOLT-4 leukemia
SR leukemia = test system: SR leukemia
RPMI-8226 leukemia = test system: RPMI-8226 leukemia
OVCAR-8 ovarian = test system: OVCAR-8 ovarian
OVCAR-5 ovarian = test system: OVCAR-5 ovarian
OVCAR-4 ovarian = test system: OVCAR-4 ovarian
SK-OV-3 ovarian = test system: SK-OV-3 ovarian
IGROV1 ovarian = test system: IGROV1 ovarian
OVCAR-3 ovarian = test system: OVCAR-3 ovarian
HS 578T breast = test system: HS 578T breast
NCI/ADR-RES ovarian = test system: NCI/ADR-RES ovarian
T-47D breast = test system: T-47D breast

Structure (SMILES) | growth (SK-MEL-2 melanoma) | growth (EKVX NSCLC) | growth (SN12C renal) | growth (UO-31 renal) | growth (TK-10 renal) | growth (ACHN renal) | growth (A498 renal) | growth (CCRF-CEM leukemia) | growth (MOLT-4 leukemia) | growth (SR leukemia) | growth (RPMI-8226 leukemia) | growth (OVCAR-8 ovarian) | growth (OVCAR-5 ovarian) | growth (OVCAR-4 ovarian) | growth (SK-OV-3 ovarian) | growth (IGROV1 ovarian) | growth (OVCAR-3 ovarian) | growth (HS 578T breast) | growth (NCI/ADR-RES ovarian) | growth (T-47D breast)
O=C(NCc1ccccc1)c1ccc2c(c1)NC(=O)[C@@H]1CCCN21 | 99% | 101% | 105% | 90.9% | 93.8% | 98.7% | 70.3% | 116% | 113% | 106% | 105% | 106% | 100% | 112% | 111% | 104% | 101% | 90.7% | 98.3% | 108%
COc1ccc(C(=O)c2cc(OC)c(OC)c(OC)c2)cc1OC(=O)CCl | 26.1% | 70.2% | 32% | 44.8% | 63.6% | 40.2% | 59.3% | 14.9% | 18.4% | 13.4% | 29.7% | 7.08% (active) | 73.7% | 54.5% | 17.7% | 25.7% | 0.464% (active) | 48.9% | 10.2% | 74.7%
CC1(C)Cc2c(Br)c(Br)c(Br)c(OCC(O)CN3CCOCC3)c2O1 (stereo not given) | -46.5% (active) | 102% | 104% | -87.3% (active) | 67% | 93.4% | 84.3% | 9.89% (active) | 40.1% | 24.9% | 20.8% | 88.9% | 99.7% | 99.5% | 110% | -83.4% (active) | 57% | 98.1% | 81.2% | 108%
COc1ccc(-c2nc(C#N)c(NCC(c3ccc(Cl)cc3)N3CCCCC3)o2)cc1 (stereo not given) | 109% | 95.6% | 103% | 72% | 112% | 91.7% | 108% | 86.9% | 75.9% | 74.5% | 85.6% | 101% | 96% | 87.5% | 109% | 85.8% | 95.1% | 97.3% | 87.1% | 94.8%
COC(=O)c1nc(-c2ccccc2)oc1S(=O)(=O)n1nc(C)cc1N | 80.3% | 87.8% | 58.5% | 51.4% | 73.5% | -86.2% (active) | 99.9% | 9.2% (active) | 14.6% | 3.74% (active) | 53.2% | 95.3% | 103% | 104% | 106% | 61% | 20.4% | 93.6% | 101% | 22.5%
CC[C@]12C=CCN3CC[C@@]4(c5ccc(OC)cc5N(C)[C@H]4[C@@](O)(C(=O)OC)[C@@H]1OC(=O)CCC(=O)O[C@H]1CC[C@H]4[C@@H]5CC[C@H]6CC(=O)CC[C@]6(C)[C@H]5CC[C@]14C)[C@@H]32 | 8.52% (active) | 21.2% | 24.8% | 13.3% | 21.2% | 19.1% | 12.3% | 7.55% (active) | 1.58% (active) | -10.4% (active) | 0.329% (active) | 25.7% | 34.6% | 36.6% | 35.3% | 28.6% | 23.8% | 43.4% | 25.4% | 8.78% (active)
CCc1ccc(OCc2ccccc2C(=O)Nc2ccc3nc(C)cc(N)c3c2)cc1 | -83.1% (active) | -56.2% (active) | -79.7% (active) | -98.5% (active) | -93.5% (active) | -100% (active) | -94.3% (active) | -53.4% (active) | -74.4% (active) | -61.2% (active) | -45.4% (active) | -60.7% (active) | -95.4% (active) | -84.3% (active) | -97% (active) | -71.5% (active) | -92.4% (active) | -42% (active) | -71.5% (active) | -60% (active)
COc1cc(NC(=O)c2cc(O)c(C/C=C(\C)CCC=C(C)C)c(O)c2)cc2c1O[C@]1(C)CC[C@@H](O)C(C)(C)[C@H]1C2 | -5.49% (active) | 26.1% | 20.5% | -21.5% (active) | 56.1% | 4.47% (active) | -29.2% (active) | 6.24% (active) | 0.564% (active) | -1.71% (active) | -30% (active) | 23.5% | 44.9% | 29.6% | 26.9% | 20% | -12.1% (active) | 18.4% | 65% | 18%
O=C(Nc1nc2ccc(C(F)(F)F)cc2s1)c1cc(Cl)ccc1O | -11.4% (active) | -1.23% (active) | 9.78% (active) | 7.2% (active) | 4.94% (active) | 2.6% (active) | -26.8% (active) | 15% | 1.46% (active) | 0.767% (active) | -5.53% (active) | 12.9% | 28% | 20.2% | -16.2% (active) | 30.8% | 8.08% (active) | 5.64% (active) | -4.36% (active) | -5.13% (active)
CC(C)NS(=O)(=O)c1cccc(-c2ccc3c4c(n(CCCN(C)C)c(=O)c3c2)-c2ccccc2C4=O)c1 | 101% | 105% | 97.2% | 91% | 114% | 82.4% | 83.3% | 1.51% (active) | 68.2% | -27% (active) | 80.9% | 76.4% | 117% | 101% | 104% | 90% | 110% | 99.8% | 103% | 97.1%
O=C(N/N=C/C[C@@H]1[C@@H](/C=C/[C@@H](O)COc2cccc(Cl)c2)[C@H](O)C[C@@H]1O)c1ccncc1 | 102% | 98.4% | 102% | 89.5% | 73.2% | 101% | 97.9% | 98% | 83.7% | 92.3% | 94.5% | 79.9% | 97.4% | 104% | 77% | 109% | 105% | 92.5% | 102% | 90.8%
NC(=O)c1ccc(C2C3=C(CCCC3=O)OC3=C2C(=O)c2ccccc2C3=O)cc1 (stereo not given) | 20.6% | 24.6% | -3.43% (active) | 90.6% | 98.2% | 27.9% | 131% | 15% | -17.4% (active) | 8.38% (active) | 18.6% | -1.42% (active) | 96.4% | -12.8% (active) | 104% | 8.86% (active) | -20.4% (active) | 67.1% | 79.8% | -1.02% (active)
O=C(O)CCNC1CCCCC1 | -21.2% (active) | 115% | 88.3% | 83.4% | 118% | 103% | 94.6% | 102% | 103% | 105% | 96.3% | 99.9% | 86% | 103% | 101% | 105% | 108% | 96.6% | 93.1% | 104%
COc1ccc(-c2cc(-c3nnc(SCC(=O)Nc4ccc(/C(C)=N\O)cc4)o3)c3ccccc3n2)cc1 | 98% | 103% | 104% | 97.7% | 96.4% | 117% | 101% | 97.9% | 106% | 113% | 99% | 105% | 113% | 103% | 111% | 112% | 98% | 99.9% | 102% | 102%
CC[C@]12C=CCN3CC[C@@]4(c5cc(NC(=O)CCC(=O)O[C@H]6CC[C@H]7[C@@H]8CC[C@H]9CC(=O)CC[C@]9(C)[C@H]8CC[C@]67C)c(OC)cc5N(C)[C@H]4[C@@](O)(C(=O)OC)[C@@H]1OC(C)=O)[C@@H]32 | 77.1% | 66% | 71.2% | 51.3% | 90.5% | 87.1% | 66.3% | 9.54% (active) | 17.8% | 24.8% | 45.2% | 75.9% | 104% | 60.7% | 98.6% | 69.6% | 73.2% | 75.5% | 72.9% | 46.4%
CC(C)NS(=O)(=O)c1cccc(-c2ccc3c(=O)n(CCCN)c4c(c3c2)C(=O)c2ccccc2-4)c1 | 111% | 100% | 113% | 93.2% | 96.8% | 101% | 103% | 88.2% | 95.6% | 77.6% | 102% | 97.6% | 109% | 85.2% | 107% | 102% | 99% | 105% | 98.6% | 103%
